Structures are written as SMILES. Active and inactive are the calls of the source.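 Rule for the calls, unless noted: active = mean inhibition above 46.5%, the solvent-only control mean plus 3 SD; inactive = the rest.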

In general, inhibition refers to the drop in the measured response relative to a control, in per cent.

One experiment relates to transactivating tegument protein VP16 (Human herpesvirus 1). Nature of the experiment: compounds suppressing VP16-driven luciferase signal – cell-based, luminescence, single concentration, counter-screen for SRC2 inhibitor project (AID 652007; in the data active = inhibition above about 36%). The following applies: cell-based VP16 transactivation luciferase reporter, at 8.9 µM, stronger effect = higher value. Background: A counterscreen serves to expose hits that act by an unwanted route or on another target.
Turning to `CCN(C(=O)c1cc(S(=O)(=O)N2CCCCC2)c[nH]1)c1ccc(OC)cc1`, the inhibition is 8.33% (inactive).

Turning to `Cc1noc(/C=C/c2ccco2)c1S(=O)(=O)N1CCC(C(=O)Nc2ccc(Cl)cn2)CC1`, the inhibition is 17.2% (inactive).

Turning to `O=C1CCC2S/C(=C/Nc3ccc(C(F)(F)F)cc3)C(=O)N12` (stereo not drawn), the inhibition was 3.33% (inactive).

As for `CC(=O)N1CCCC(c2cc(C(=O)Nc3ccccc3)no2)C1` (stereo not drawn), the inhibition was -36.7% (inactive).

For `COc1ccccc1NS(=O)(=O)c1cccc(NC(=O)c2cncc(Br)c2)c1`, the inhibition was 14.8% (inactive).

In the case of `Cc1cc(NC(=O)Cc2ccccc2)c2ccccc2n1`, the inhibition is 9.96% (inactive).

Take `O=C(Nc1ccc2c(c1)OCCO2)c1[nH]c(C(F)(F)F)nc1-c1ccccc1`: the inhibition was -38.1% (inactive).

For the compound `CC(=O)Nc1ccc(OCC(=O)Nc2ccc(Cl)c(S(=O)(=O)N3CCOCC3)c2)cc1`, the inhibition was -7.09% (inactive).

Consider `Cc1ccc(Oc2ccc(C(=O)NCc3ccncc3)cc2)cc1`, for which the inhibition was 7.11% (inactive).

Regarding `Cc1ccc(OCC(=O)NC(=S)Nc2ccccn2)c(Br)c1`, the inhibition is 20.5% (inactive).

`Cc1sc2ncnc(NC3CCN(Cc4ccccc4)CC3)c2c1C`: the inhibition was 14.3% (inactive).

As to `CCn1ccnc1CN(C)Cc1cn[nH]c1-c1ccc(F)cc1F`, the inhibition is -19.6% (inactive).

Regarding `O=C(CCl)Nc1ccc(Oc2cnc3ccccc3n2)cc1`, the inhibition was 19.5% (inactive).

As for `c1ccc2c(-c3cccc4nccn34)cncc2c1`, the inhibition was 5.09% (inactive).

In the case of `Cc1sc2ncnc(N3CCC(C(=O)N(C)CC(=O)Nc4cccc(F)c4)CC3)c2c1C`, the inhibition is -11.2% (inactive).

Regarding `CCN1CCN(C(=S)c2ccc(-c3ccccc3)cc2)CC1`, the inhibition was 15.4% (inactive).

As for `Cc1ncc(CO)c(/C=N/Nc2ccc(C(F)(F)F)cn2)c1O`, the inhibition is 8.88% (inactive).

For `COc1ccc(S(=O)(=O)N2CCOCC2)cc1NC(=O)CCNC(=O)c1ccc(Br)cc1`, the inhibition is 2.56% (inactive).

Turning to `CC(C)CCNC(=O)c1sc2ccc(S(=O)(=O)N3CCCCC3)cc2c1N`, the inhibition is 7.45% (inactive).

Consider `Cc1nc2sc(C(N)=O)c(N)c2c(C)c1CC(=O)c1ccccc1`, for which the inhibition was -52.2% (inactive).

As for `CN(C)S(=O)(=O)N1CCC(Oc2cccc(C(=O)NC3CCCCC3)c2)CC1`, the inhibition is 4.19% (inactive).

Consider `C=C1C(=O)C23CCC4C(C)(C(=O)OC)CCCC4(C)C2CCC1(O)C3` (stereo not drawn), for which the inhibition is 83.1% (active).

`O=C1C=C(NCCc2cc(Br)c(O)c(Br)c2)C(=O)c2ncccc21`: the inhibition was 4.39% (inactive).

Consider `O=S(=O)(Nc1ccc2c(c1)OCCO2)c1cccc2nsnc12`, for which the inhibition is -9.03% (inactive).

Regarding `c1cn(-c2ncnc3sc4c(c23)CCCC4)cn1`, the inhibition was -1.75% (inactive).

Regarding `CC(C)(C)c1cc(/C=N/O)cc(C(C)(C)C)c1O`, the inhibition was -7.33% (inactive).

Take `C=C1C(=O)C23C(O)C1CCC2C12COC3(O)C(O)C1C(C)(C)CCC2O` (stereo not drawn): the inhibition is 2.43% (inactive).

For `CCOC(=O)C1CCN(C(=O)c2ccc(OCC(=O)Nc3cccc(C(F)(F)F)c3)c(OC)c2)CC1`, the inhibition is 24.1% (inactive).

Turning to `COc1cccc(N2CCN(c3c(C#N)c(C(F)(F)F)nn3C)CC2)c1`, the inhibition was -6.45% (inactive).

As to `O=[N+]([O-])c1ccc2c(c1)-c1ccccc1C2=NO`, the inhibition was 12.1% (inactive).

On to `O=C(NCCc1cccc(Cl)c1)c1ccc(OC2CCN(Cc3ccccn3)CC2)cc1`, for which the inhibition was 12.7% (inactive).

With `CN(c1ccc(C(=O)N2CCN(Cc3ccc4c(c3)OCO4)CC2)cc1)S(=O)(=O)c1ccccc1`, the inhibition is 31% (inactive).

On to `Cc1ccc(C(=O)C(C(=O)/C=C/c2ccccc2)=C2SCCCS2)cc1`, for which the inhibition was 42.6% (active).

As for `COc1ccc(CNc2ncc(-c3ccc(F)cc3)n2C)c2ccccc12`, the inhibition was 24.8% (inactive).

The target in another experiment is Nuclear receptor coactivator 2 (Homo sapiens) (UniProt Q15596). The experiment in a line: inhibition of GAL4-SRC2 driven luciferase expression – cell-based, luminescence, HEK293, triplicate, confirmation (AID 652008).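 Note: 0% = DMSO-treated cells and 100% = Gossypol at 36 µM.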 The following applies: HEK293 GAL4-SRC2 luciferase reporter, at 8.9 µM, stronger effect = higher value. (In general: A reporter such as luciferase makes a cellular process visible.)
Nuclear receptor coactivator 2 (Homo sapiens), sequence (Q15596 whole entry, looked up, the tested form may be a part): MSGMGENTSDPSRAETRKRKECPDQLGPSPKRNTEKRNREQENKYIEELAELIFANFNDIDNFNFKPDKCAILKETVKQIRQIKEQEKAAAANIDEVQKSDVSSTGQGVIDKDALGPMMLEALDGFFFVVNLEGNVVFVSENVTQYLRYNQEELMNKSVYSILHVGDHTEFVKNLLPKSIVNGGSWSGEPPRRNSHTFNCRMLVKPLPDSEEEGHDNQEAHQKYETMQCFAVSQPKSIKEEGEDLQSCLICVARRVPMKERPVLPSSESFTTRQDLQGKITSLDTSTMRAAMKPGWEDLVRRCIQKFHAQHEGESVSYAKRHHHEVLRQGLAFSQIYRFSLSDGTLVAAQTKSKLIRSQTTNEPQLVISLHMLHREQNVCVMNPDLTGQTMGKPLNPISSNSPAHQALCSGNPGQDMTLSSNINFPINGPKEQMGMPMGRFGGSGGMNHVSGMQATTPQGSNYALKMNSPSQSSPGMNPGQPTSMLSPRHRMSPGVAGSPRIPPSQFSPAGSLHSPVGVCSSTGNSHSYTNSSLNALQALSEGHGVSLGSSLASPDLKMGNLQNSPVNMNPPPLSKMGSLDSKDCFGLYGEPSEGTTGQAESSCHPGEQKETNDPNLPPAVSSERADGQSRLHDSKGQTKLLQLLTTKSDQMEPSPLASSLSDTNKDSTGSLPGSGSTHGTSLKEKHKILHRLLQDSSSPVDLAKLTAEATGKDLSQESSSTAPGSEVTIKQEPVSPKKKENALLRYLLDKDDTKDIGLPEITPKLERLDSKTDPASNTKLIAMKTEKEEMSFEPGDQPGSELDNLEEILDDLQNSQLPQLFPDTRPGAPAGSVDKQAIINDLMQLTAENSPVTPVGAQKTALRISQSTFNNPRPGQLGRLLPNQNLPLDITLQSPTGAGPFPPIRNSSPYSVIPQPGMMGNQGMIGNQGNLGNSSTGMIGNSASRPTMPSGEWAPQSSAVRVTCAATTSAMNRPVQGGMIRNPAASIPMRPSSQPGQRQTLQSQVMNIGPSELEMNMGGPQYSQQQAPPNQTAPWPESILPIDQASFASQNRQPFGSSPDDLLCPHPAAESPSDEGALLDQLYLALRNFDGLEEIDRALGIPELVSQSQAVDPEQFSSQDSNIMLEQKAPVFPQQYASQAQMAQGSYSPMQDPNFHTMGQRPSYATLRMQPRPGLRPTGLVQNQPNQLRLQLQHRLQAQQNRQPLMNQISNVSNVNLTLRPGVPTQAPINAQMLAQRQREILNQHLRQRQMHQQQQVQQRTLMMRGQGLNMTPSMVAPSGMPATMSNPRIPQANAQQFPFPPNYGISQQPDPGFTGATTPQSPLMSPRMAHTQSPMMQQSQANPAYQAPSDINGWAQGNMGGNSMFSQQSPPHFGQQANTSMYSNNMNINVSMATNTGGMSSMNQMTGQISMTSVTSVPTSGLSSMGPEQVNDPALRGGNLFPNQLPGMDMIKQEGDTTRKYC
For `CCN(C(=O)c1cc(S(=O)(=O)N2CCCCC2)c[nH]1)c1ccc(OC)cc1`, the inhibition is 25.9% (inactive).

Take `Cc1noc(/C=C/c2ccco2)c1S(=O)(=O)N1CCC(C(=O)Nc2ccc(Cl)cn2)CC1`: the inhibition is 24.2% (inactive).

With `O=C1CCC2S/C(=C/Nc3ccc(C(F)(F)F)cc3)C(=O)N12` (stereo not drawn), the inhibition is 66.4% (active).

`CC(=O)N1CCCC(c2cc(C(=O)Nc3ccccc3)no2)C1` (stereo not drawn): the inhibition is 40.6% (inactive).

For the compound `COc1ccccc1NS(=O)(=O)c1cccc(NC(=O)c2cncc(Br)c2)c1`, the inhibition is 21% (inactive).

Consider `Cc1cc(NC(=O)Cc2ccccc2)c2ccccc2n1`, for which the inhibition was 24.6% (inactive).

Consider `O=C(Nc1ccc2c(c1)OCCO2)c1[nH]c(C(F)(F)F)nc1-c1ccccc1`, for which the inhibition is 49.1% (active).

Regarding `CC(=O)Nc1ccc(OCC(=O)Nc2ccc(Cl)c(S(=O)(=O)N3CCOCC3)c2)cc1`, the inhibition was 19.6% (inactive).

On to `Cc1ccc(Oc2ccc(C(=O)NCc3ccncc3)cc2)cc1`, for which the inhibition was 21.1% (inactive).

As for `Cc1ccc(OCC(=O)NC(=S)Nc2ccccn2)c(Br)c1`, the inhibition is 37.7% (inactive).

In the case of `Cc1sc2ncnc(NC3CCN(Cc4ccccc4)CC3)c2c1C`, the inhibition is 29% (inactive).

On to `CCn1ccnc1CN(C)Cc1cn[nH]c1-c1ccc(F)cc1F`, for which the inhibition is 10.5% (inactive).

Regarding `O=C(CCl)Nc1ccc(Oc2cnc3ccccc3n2)cc1`, the inhibition is 46.6% (active).

Regarding `c1ccc2c(-c3cccc4nccn34)cncc2c1`, the inhibition was 11% (inactive).

On to `Cc1sc2ncnc(N3CCC(C(=O)N(C)CC(=O)Nc4cccc(F)c4)CC3)c2c1C`, for which the inhibition was 25.1% (inactive).

Take `CCN1CCN(C(=S)c2ccc(-c3ccccc3)cc2)CC1`: the inhibition was 78.8% (active).

Consider `Cc1ncc(CO)c(/C=N/Nc2ccc(C(F)(F)F)cn2)c1O`, for which the inhibition was 38.8% (inactive).

In the case of `COc1ccc(S(=O)(=O)N2CCOCC2)cc1NC(=O)CCNC(=O)c1ccc(Br)cc1`, the inhibition was 44.6% (inactive).

As to `CC(C)CCNC(=O)c1sc2ccc(S(=O)(=O)N3CCCCC3)cc2c1N`, the inhibition was 27.6% (inactive).

With `Cc1nc2sc(C(N)=O)c(N)c2c(C)c1CC(=O)c1ccccc1`, the inhibition is 19.1% (inactive).

On to `CN(C)S(=O)(=O)N1CCC(Oc2cccc(C(=O)NC3CCCCC3)c2)CC1`, for which the inhibition is 13.4% (inactive).

Regarding `C=C1C(=O)C23CCC4C(C)(C(=O)OC)CCCC4(C)C2CCC1(O)C3` (stereo not drawn), the inhibition is 98.2% (active).

Consider `O=C1C=C(NCCc2cc(Br)c(O)c(Br)c2)C(=O)c2ncccc21`, for which the inhibition was 25.9% (inactive).

`O=S(=O)(Nc1ccc2c(c1)OCCO2)c1cccc2nsnc12`: the inhibition is 44% (inactive).

Turning to `c1cn(-c2ncnc3sc4c(c23)CCCC4)cn1`, the inhibition was -4.88% (inactive).

With `CC(C)(C)c1cc(/C=N/O)cc(C(C)(C)C)c1O`, the inhibition was 9.3% (inactive).

Consider `C=C1C(=O)C23C(O)C1CCC2C12COC3(O)C(O)C1C(C)(C)CCC2O` (stereo not drawn), for which the inhibition is 25.9% (inactive).

Turning to `CCOC(=O)C1CCN(C(=O)c2ccc(OCC(=O)Nc3cccc(C(F)(F)F)c3)c(OC)c2)CC1`, the inhibition was 45.3% (inactive).

Consider `COc1cccc(N2CCN(c3c(C#N)c(C(F)(F)F)nn3C)CC2)c1`, for which the inhibition is 41.6% (inactive).

On to `O=[N+]([O-])c1ccc2c(c1)-c1ccccc1C2=NO`, for which the inhibition was 13.5% (inactive).

For the compound `O=C(NCCc1cccc(Cl)c1)c1ccc(OC2CCN(Cc3ccccn3)CC2)cc1`, the inhibition is 39.1% (inactive).

Consider `CN(c1ccc(C(=O)N2CCN(Cc3ccc4c(c3)OCO4)CC2)cc1)S(=O)(=O)c1ccccc1`, for which the inhibition is 37.4% (inactive).

For the compound `Cc1ccc(C(=O)C(C(=O)/C=C/c2ccccc2)=C2SCCCS2)cc1`, the inhibition is 56% (active).

`COc1ccc(CNc2ncc(-c3ccc(F)cc3)n2C)c2ccccc12`: the inhibition is 94.5% (active).

(Values after PubChem BioAssay.)
